Cycloheximide cs: counter-screen hit for Shiga toxin inhibitors, cycloheximide; actives 12% (n = 300,000); max response, %; cell reporter, cycloheximide protein synthesis inhibition counterscreen; in the data active = max response mostly above about 13%, no sharp cut-off; inactive = mostly below about 14%; also: read at 38.3 µM for the half of the compounds with a filed dose; 0% is about no effect
Shiga toxin inh: Shiga toxin inhibition | Vero cells, Shiga toxin protein synthesis inhibition reporter | inhibition, % at 38.7 µM | actives 9.2% (n = 290,000); in the data active = inhibition mostly above about 28%, no sharp cut-off; inactive = mostly below about 43%; also: 0% is about no effect
AmpC inh detg: inhibitors of E. coli AmpC beta-lactamase with detergent | AmpC hydrolysis of nitrocefin, absorbance 480 nm, 0.01% Triton | Potency, µM (highest dose often 114 µM), for the others: at the top dose activity change, negative = inhibition, most hits filed as inhibitors | actives 0.041% (n = 370,000) | AID 485294;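 also: potency is read from the fitted curve at half-maximal effect; 0% = no-compound wells and -100% = no-enzyme wells; nearly all actives have a fitted effect of over 25% in size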
Target sequence (P00811 whole entry, looked up): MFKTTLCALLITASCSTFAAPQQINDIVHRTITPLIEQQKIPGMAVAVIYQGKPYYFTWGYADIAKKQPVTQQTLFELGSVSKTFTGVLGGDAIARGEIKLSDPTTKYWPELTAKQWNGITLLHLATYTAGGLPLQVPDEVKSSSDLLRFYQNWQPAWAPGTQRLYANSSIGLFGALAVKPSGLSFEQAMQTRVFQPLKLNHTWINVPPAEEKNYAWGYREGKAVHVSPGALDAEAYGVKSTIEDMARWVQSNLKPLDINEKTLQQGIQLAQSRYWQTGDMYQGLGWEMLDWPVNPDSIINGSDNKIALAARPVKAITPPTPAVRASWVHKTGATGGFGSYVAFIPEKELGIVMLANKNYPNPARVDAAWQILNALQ
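20 mM phosphate pH 7.0 + 0.01% (detergent screen) or 0.0001% Triton X-100; 5.3 nM AmpC reagent; cpd preinc 15 min RT; nitrocefin (800 uM stock) to start; A480 q20 s × 4 min; Activity was normalised to no-enzyme and no-compound control wells.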
AmpC inh no detg: AmpC beta-lactamase inhibition without detergent. P00811. AmpC nitrocefin hydrolysis, absorbance 480 nm, 0.0001% Triton. Potency, µM (highest dose often 57.1 µM), for the others: top-dose activity change, negative = inhibition, actives largely listed as inhibitors. actives 0.52% (n = 330,000);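 also: potency is read from the fitted curve at half-maximal effect; plate controls were no compound for no effect and no enzyme for full effect; nearly all actives have a fitted effect of over 20% in size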
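AmpC (5.3 nM in the dispensed reagent) in 20 mM phosphate pH 7.0 with 0.01% (detergent screen) or 0.0001% Triton X-100 was preincubated with compounds for 15 min at room temperature. Nitrocefin was then added from an 800 uM solution, and hydrolysis was followed at 480 nm.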
AMA1-RON2 inh: inhibitors of Plasmodium falciparum AMA1-RON2 interaction | AlphaScreen AMA1-biotinylated RON2 peptide binding | actives 0.2% (n = 360,000) | Potency, µM (highest dose often 58.2 µM), inactives show at the highest dose activity change, negative = inhibition, hits mostly inhibitors;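 also: potency is read from the fitted curve at half-maximal effect; 0% = vehicle wells and -100% = peptide control; nearly all actives have a fitted effect of over 45% in size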
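AMA1 (3D7) with his tag at 25 nM final met compounds first, then biotinylated RON2 peptide at 25 nM; detection used donor plus acceptor beads, 10 µg/mL apiece, read by AlphaScreen after 30 min at room temperature.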
SARS PLP yeast: inhibitors of SARS-CoV papain-like protease in yeast | S. cerevisiae expressing SARS-CoV PLpro, growth rescue | Potency, µM (highest dose often 32.9 µM), inactives show top-dose activity, positive = growth rescue, hits mostly activators | actives 0.19% (n = 330,000); calls by dose curve; also: potency is read from the fitted curve at half-maximal effect; 0% is about no effect; nearly all actives have a fitted effect of over 55% in size
An asterisk follows results filed as active; ? = inconclusive; / = no result shown; [ ] = dose if it differs, or a comment. Many of the other results were omitted from the sample, so hits are more common in it than they were. Unless noted, calls follow the shape of the dose curve; as a rule, active = well fitted curve in the direction sought with a large enough effect; inconclusive = small, poorly fitted or top-dose-only effect, or another doubt; inactive = no such curve, though single readings can be large; an effect the other way counts as inactive or inconclusive.

SMILES	Cycloheximide cs	Shiga toxin inh	AmpC inh detg	AmpC inh no detg	AMA1-RON2 inh	SARS PLP yeast
Nc1nnc(SCc2coc(-c3ccc(Cl)cc3)n2)s1	39*	64*	?	-19%	17%	-4%
CN(C)C(=O)Oc1ccc(OCc2nc3ccccc3[nH]2)cc1	24*	35*	-13%	-27%	5%	-61%
O=C(CCCCl)Oc1ccc2cc(-c3ccc4ccccc4n3)c(=O)oc2c1	20*	9	-11%	-16%	-5%	-14%
COc1ccc(N=C2C(=Nc3ccc(OC)cc3)N(c3ccc(OC)cc3)C(=S)N2C)cc1	-2	19	2%	11%	6.7µM*	-2%
O=c1ccccn1CCOc1ccc(Cl)cc1	33*	35*	-1%	4%	-12%	1%
COc1ccc(CSCCN)cc1Cl	3	18	-2%	-1%	-5%	5%
Cn1cccc1/C=C1\CCC/C(=C\c2cccn2C)C1=O	52*	109*	0%	105%	?	-6%
CN(C)CCCN1c2ccccc2Sc2ccc(C(F)(F)F)cc21	-3	-18	-13%	78%	-22%	0%
O=C1OC(c2ccccc2)=N/C1=C\N1CCCCC1	42*	61*	-2%	-3%	-3%	-7%
CN1CCN(C(=O)c2ccc3c(c2)OCCO3)CC1	-3	13	?	-12%	-2%	16%
CCc1nc2nc(C)cc(C)n2c1Nc1ccc(OC)cc1	/	/	/	/	-4%	/
Cc1ccsc1C(=O)OCc1nc2ccsc2c(=O)[nH]1	/	/	-12%	-18%	9%	0%
C=CCn1c(N)c(C(=O)Nc2ccc(C)cc2)sc1=S	30*	15	-7%	-34%	-9%	18%
CN(CC(=O)Nc1ccccc1Cl)C(=O)c1cc(-c2cccs2)nn1-c1ccccc1	/	/	?	-21%	21%	-1%
O=C(Nc1cc(-c2nc3ncccc3o2)ccc1Cl)c1ccc2c(c1)OCO2	/	/	-3%	-8%	-8%	-6%
CCN(CC)C(=O)CSc1nc2ccccc2c(=O)n1-c1cccc(OC)c1	-1	2	?	42%	-3%	-2%
CCOC(=O)c1ccc(NC(=O)CN2CCN(c3ccccc3)CC2)cc1	1	-6	2%	52%	-18%	-5%
O=C(Nc1ccccc1Cl)c1ccc(Cl)cc1Cl	54*	54*	4%	-18%	12%	2%
NC(=S)N/N=C/c1ccc(Br)o1	3	9	?	-8%	77%	?
COC(=O)c1cc2c(s1)-c1ccccc1OC2	28*	64*	?	-23%	101%	-1%
O=C(O)/C=C\C(=O)Nc1ccccc1N1CCN(c2ccccc2)CC1	-1	-4	4%	-23%	-12%	1%
Cc1ccc(NC(=O)CN2C(=O)N/C(=C/c3ccccc3OCc3cccc(C(=O)O)c3)C2=O)cc1	43*	48*	?	-53%	?	1%
Cc1ccccc1NC(=O)COc1ccc2c(c1)OC(C)(C)CC2=O	38*	34*	4%	-11%	6%	-1%
Cc1[nH]c2ccccc2c1/C=N/Nc1cccc(C(=O)O)c1	61*	128*	0%	-38%	4%	-2%
O=C(Cc1ccccc1)N/N=C/C=C/c1cccc([N+](=O)[O-])c1	-3	8	-2%	-8%	3%	-1%
SMILES	Cycloheximide cs	Shiga toxin inh	AmpC inh detg	AmpC inh no detg	AMA1-RON2 inh	SARS PLP yeast
Clc1ccc(-c2nc3ccncc3[nH]2)cc1	82*	59*	?	-20%	-21%	-56%
COCCCn1nnnc1SCC(=O)Nc1nc(C)c(C)s1	18*	-14	0%	-12%	3%	23%
COc1ccc(C(c2nnnn2CC2CCCO2)N2CCN(c3ccccc3)CC2)cc1 (centres undefined)	-4	2	3%	45%	-8%	-8%
CC(C)(C)NC(=O)C(=O)NNC(=O)c1cccc(Br)c1	17*	47*	-10%	-7%	26%	-1%
COc1cc(C(=O)OC2CC3CCC2(C)C3(C)C)ccc1OC(C)=O (centres undefined)	16*	-4	10%	45%	7%	-3%
CCCCCCNC(=O)N[C@@H](Cc1ccc(O)cc1)C(=O)NCCC[C@H]1CN2C(=NC[C@H]2C)N1CC1CCC1	11	40*	1%	96%	-3%	0%
O=C1c2ccccc2CC1Sc1nnc(-c2ccccn2)o1 (centres undefined)	17*	75*	?	-15%	107%	3%
COc1cccc(NC(=O)CSC2=Nc3ccccc3C3=NC(CCC(=O)NCc4ccco4)C(=O)N23)c1 (centres undefined)	/	/	-1%	/	/	/
Cc1ccc2nc(NC(=O)CCn3cccc3)sc2c1	22*	53*	?	-32%	-11%	0%
N#Cc1ccsc1NC(=O)CN1C(=O)NC2(CCCC2)C1=O	/	/	-10%	-26%	/	1%
Cc1nn(-c2nc3ccccc3[nH]2)c(N)c1-c1ccc(Cl)cc1	46*	82*	-10%	-50%	28%	-32%
COc1ccc2c(c1)CCc1sc(NC(=O)c3ccc(C)cc3)nc1-2	19	80	-3%	-56%	3%	0%
Cc1ccc(/C=N/n2c(-c3cccnc3)n[nH]c2=S)s1	-3	7	-7%	-30%	59%	-1%
Cc1c(C(=O)Nc2ccc(OCc3ccccc3)cc2)cccc1[N+](=O)[O-]	8	-4	4%	-15%	7%	2%
COc1ccc2c(c1OC)C(=O)N(c1cccc(C)c1)C2	41*	49*	-10%	-30%	-1%	-24%
CCOc1ccc2nc(N3CCCC(C(=O)NCC4CCCO4)C3)sc2c1 (centres undefined)	45*	75*	-3%	85%	3%	-1%
CCOC(=O)c1[nH]c(C)c(C(=O)OCc2ccccc2F)c1C	12*	25	8%	-22%	-10%	6%
Cc1ccc(NC(=O)CN(C)S(=O)(=O)c2cccc3nsnc23)cc1	0	-5	-1%	0.16µM*	6%	-5%
Nc1ccc(NC(=O)c2cccs2)cc1	21*	23	-6%	-12%	-3%	-1%
CC(C)(C)c1cc(CCC(=O)NNC(=S)NC(=O)c2ccccc2)cc(C(C)(C)C)c1O	-1	7	-11%	1.6µM*	88%	5µM*
Cc1cc(NC(=O)/C=C/c2ccco2)ccc1NC(=O)c1ccccc1	29*	53*	10%	-31%	-10%	0%

Screening results (PubChem)
